# “And” between values parts separate entries of the source, which are not always exact repeats. Equal values may be shown once. Records with an inconclusive call do not appear. The source made the active and inactive calls. The calls were made as follows, unless noted: active = hit-call score of the fitted dose curve at least 0.9, where 1 is the maximum; inconclusive = response in the unintended direction; inactive = score below 0.9.
# Tests used:
# [1] = Tanguay_ZF_120hpf_TRUN_legacy: (Legacy) Oregon State University Tanguay Lab 120 Hour Post-fertilization zebrafish Assay for Truncated Body (AID 2283655)
# Outline: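 Truncated body is recorded as a binary endpoint at 120 hpf by brightfield imaging of wild-type 5D larvae. Exposure runs statically from 6 hpf at 28C with 0.64% DMSO; embryos dying earlier are not scored.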
# [2] = Tanguay_ZF_120hpf_NC_legacy: (Legacy) Oregon State University Tanguay Lab 120 Hour Post-fertilization zebrafish Assay for Notochord and Tail Malformation (AID 2283656)
# Outline: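 Binary scoring of notochord distortion by brightfield microscopy; embryos dying were not scored. Wild-type Tropical 5D embryos, chorion removed, exposed singly and statically from 6 to 120 hpf, 28C, sealed, 0.64% DMSO.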
# [3] = Tanguay_ZF_120hpf_TR_legacy: (Legacy) Oregon State University Tanguay Lab 120 Hour Post-fertilization zebrafish Assay for Touch Response (AID 2283667)
# Outline: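 Binary touch-response call at 120 hpf, analysed as gain of signal versus DMSO baseline. Wild-type 5D larvae, static exposure at 28C, 0.64% DMSO final; 5uM trimethyltin chloride as positive control.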
# [4] = STM_H9_OrnithineISnorm_perc: Stemina devTOX quickPredict H9 human embryonic stem cell (hESC)-based Assay for Ornithine (ORN) Metabolite Biomarker, Normalized (AID 2283712; active = hit-call score of the fitted dose curve at least 0.9, where 1 is the maximum; inactive = score below 0.9;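 also: ornithine released into spent medium during last day measured by mass spectrometry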)
# Outline: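 Ornithine in spent medium from the last 24 h of a 72 h exposure, deproteinised and quantified by UPLC-HRMS against an isotope-labelled internal standard, expressed relative to 0.1% DMSO. Pluripotent H9 cells; compound refreshed every 24 h.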
# [5] = CCTE_Padilla_ZF_144hpf_TERATOSCORE: (Legacy) CCTE's 144 Hour Post-fertilization zebrafish Assay Teratoscore, Padilla Lab (AID 2283679; active = hit-call score of the fitted dose curve at least 0.9, where 1 is the maximum; inactive = score below 0.9;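 as to AC50: zebrafish embryos with chorions exposed by immersion from 6-8 hpf to 5 dpf with daily renewal; teratogenicity score from eye scoring of death hatching and malformations at 144 hpf; higher score means more developmental defects relative to DMSO baseline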)
# Outline: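 Larvae scored by eye at 144 hpf for death, hatching and malformations after a day in clean Hanks'. Before that, daily-renewed exposure at 80 uM (0.4% DMSO, 26C) from roughly 6-8 hpf through 5 dpf, 4 embryos per chemical.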
# [6] = system: Thyroperoxidase (TPO), gene 54314; experiment: CCTE_Simmons_AUR_rTPO: CCTE's Amplex UltraRed Assay for Thyroperoxidase (TPO) Inhibition, Simmons Lab (AID 2283662);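 also: potency for loss of signal meaning inhibition of peroxidase activity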
# Outline: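 Endpoint is decreased Amplex UltraRed fluorescence after a 30-min, 37C reaction of rat thyroid microsomes with 300 uM H2O2. Eight test concentrations (5 nM–87.5 uM final) in 0.5% DMSO, three biological replicates each.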
# [7] = CCTE_Simmons_CellTiterGLO_HEK293T: Viability Assessment in CCTE's Assays for Thyroperoxidase (TPO) Inhibition, Simmons Lab (AID 2283665);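 as to AC50: cells exposed to compound for 24 h before readout; actives reduce ATP signal below DMSO vehicle meaning cytotoxicity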
# Outline: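 Luciferase-coupled ATP content after 24 h exposure gives viability; 8-point series from 5 nM to 87.5 uM final in 0.5% DMSO. Human HEK293T cells, 1% FBS medium, three biological replicates, dichlone positive control.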
# [8] = read-out: solute carrier (SLC10A1), SLC10A1 (gene 6554); experiment: LTEA_HepaRG_SLC10A1: Life Technologies and Expression Analysis (LTEA) Assay for solute carrier (SLC10A1) using HepaRG (AID 2283657; active = hit-call score of the fitted dose curve at least 0.9, where 1 is the maximum; inactive = score below 0.9); conditions: mRNA level, 48 h; actives raise or lower the signal
# Outline: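 HepaRG, 48 h exposure, 8-pt half-log curve from 100 uM in 0.5% DMSO, duplicates. Read-out: TaqMan qRT-PCR of SLC10A1 mRNA, normalized to three housekeeping genes. Gain/loss fit vs DMSO baseline.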
# [9] = read-out: matrix metalloproteinase-1 (MMP1), MMP1 (gene 4312); experiment: LTEA_HepaRG_MMP1: Life Technologies and Expression Analysis (LTEA) Assay for matrix metalloproteinase-1 (MMP1) using HepaRG (AID 2283658; active = hit-call score of the fitted dose curve at least 0.9, where 1 is the maximum; inactive = score below 0.9); conditions: mRNA level, 48 h; actives raise or lower the signal
# Outline: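 HepaRG, ~100,000 cells/well, 48 h pre-culture; serum-free induction medium; test chemical 8 conc (max 100 uM, half-log), duplicate, 48 h; 0.5% DMSO; qRT-PCR MMP1, housekeeping-normalized; gain/loss fit vs DMSO.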
# [10] = read-out: Cytochrome P450 (CYP24A1_1), CYP24A1 (gene 1591); experiment: LTEA_HepaRG_CYP24A1_1: Life Technologies and Expression Analysis (LTEA) Assay for Cytochrome P450 (CYP24A1_1) using HepaRG (AID 2283671; active = hit-call score of the fitted dose curve at least 0.9, where 1 is the maximum; inactive = score below 0.9); conditions: mRNA level, 48 h; actives raise or lower the signal
# Outline: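 Readout is CYP24A1 transcript level by qRT-PCR, normalized to three housekeeping genes, with gain or loss of signal fitted against 0.5% DMSO. Human HepaRG cells received compound for 48 h at up to 100 uM.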
compound,measurement,setting,value
CCc1ccc(CCOc2ccc(CC3SC(=O)NC3=O)cc2)nc1 (centres undefined),outcome,[1],inactive
same,outcome,[2],inactive
same,outcome,[3],inactive
same,AC50,[4],72.1 µM (active)
CCCCCCCCCCCCCCCS(=O)(=O)Oc1ccccc1,outcome,[1],inactive
same,outcome,[3],inactive
CCCCCCC(=O)O,outcome,[2],inactive
same,outcome,[3],inactive
O=C(O)Cc1cc(I)c(Oc2cc(I)c(O)c(I)c2)c(I)c1,outcome,[1],inactive
same,outcome,[2],inactive
same,outcome,[3],inactive
same,AC50,[5],0.0352 µM (active)
same,outcome,[4],inactive
CCCCCCCCCCCCCC[N+](C)(C)C,AC50,[6],38.4 µM (active)
same,AC50,[7],13.7 µM (active)
COc1ccc([N+](=O)[O-])cc1N,outcome,[1],inactive
same,AC50,[6],3.52 µM (active)
same,outcome,[7],inactive
same,outcome,[3],inactive
same,outcome,[4],inactive
O=C(OCCOCCOC(=O)c1ccccc1)c1ccccc1,outcome,[1],inactive
same,outcome,[8],inactive
same,outcome,[9],inactive
same,outcome,[3],inactive
same,outcome,[10],inactive
same,AC50,[5],1.74 µM (active)
same,outcome,[4],inactive
C[C@@H]1C[C@H]2[C@@H]3CCC4=CC(=O)C=C[C@]4(C)[C@@]3(F)[C@@H](O)C[C@]2(C)[C@@]1(O)C(=O)COP(=O)(O)O,outcome,[1],inactive
same,outcome,[2],inactive
same,outcome,[3],inactive
same,outcome,[5],inactive
same,outcome,[4],inactive
c1ccc2c(c1)Cc1ccccc1-2,outcome,[2],inactive
same,outcome,[3],inactive
CN1CCC[C@H]1c1cccnc1,outcome,[1],inactive
same,outcome,[2],inactive
same,outcome,[3],inactive
same,outcome,[4],inactive
Cc1oc(-c2ccccc2)nc1CCOc1ccc(C[C@H](Nc2ccccc2C(=O)c2ccccc2)C(=O)O)cc1,outcome,[1],inactive
same,AC50,[6],27.5 µM (active)
same,AC50,[7],12.1 µM (active)
same,outcome,[3],inactive
same,AC50,[5],5.11 µM (active)
OCCC(F)(F)C(F)(F)C(F)(F)C(F)(F)C(F)(F)C(F)(F)F,outcome,[1],inactive
same,outcome,[3],inactive
same,outcome,[5],inactive
COCC(C)OCC(C)O (centres undefined),outcome,[2],inactive
same,outcome,[3],inactive
CCCCC(CC)COC(=O)CCCCC(=O)OCC(CC)CCCC (centres undefined),outcome,[1],inactive
same,outcome,[2],inactive
same,outcome,[3],inactive
same,outcome,[5],inactive
O=[N+]([O-])c1ccc(O)cc1,outcome,[1],inactive
same,outcome,[2],inactive
same,outcome,[3],inactive
same,AC50,[5],64.4 µM (active) and 59 µM (active)
COCC(C)O (centres undefined),outcome,[1],inactive
same,outcome,[3],inactive
same,outcome,[5],inactive
CC(C)(C)CC(C)(C)c1ccc(O)c(-n2nc3ccccc3n2)c1,outcome,[1],inactive
same,outcome,[3],inactive
CCCOc1sc(C(=O)N2CCC(c3cc(CN)ccc3F)CC2)c(C)c1Br,outcome,[1],inactive
same,AC50,[5],57.5 µM (active)
CCCCOCCO,outcome,[2],inactive
same,outcome,[5],inactive
CC(C)(C)c1cccc(C(C)(C)C)c1O,outcome,[2],inactive
same,AC50,[6],2.68 µM (active)
same,AC50,[7],10.2 µM (active)
same,AC50,[5],97.8 µM (active)
c1ccc2c(c1)ccc1ccccc12,outcome,[1],inactive
same,outcome,[2],inactive
same,outcome,[3],inactive
same,outcome,[5],inactive
same,AC50,[4],88.8 µM (active)
OC1CCCCC1,outcome,[1],inactive
same,outcome,[2],inactive
same,outcome,[3],inactive
same,outcome,[5],inactive
c1ccc2cc3c(ccc4ccccc43)cc2c1,outcome,[1],inactive
same,AC50,[6],22.6 µM (active)
same,AC50,[7],43.8 µM (active)
same,outcome,[3],inactive
same,AC50,[5],20.4 µM (active)
CN(C)C=O,outcome,[1],inactive
same,outcome,[3],inactive
same,outcome,[4],inactive
N#C[C@@H]1CC(F)(F)CN1C(=O)CNC1CC2CCC(C1)N2c1ncccn1 (some centres undefined),outcome,[1],inactive
same,AC50,[6],36.6 µM (active)
same,outcome,[7],inactive
same,outcome,[4],inactive
Cc1cc(CCN2CCN(c3nsc4ccccc34)CC2)cc2c1NC(=O)CC2(C)C,AC50,[1],3.08 µM (active)
same,AC50,[2],4.88 µM (active)
same,AC50,[3],6.3 µM (active)
same,AC50,[5],1.64 µM (active)
same,AC50,[4],5 µM (active)
CC#C[C@]1(O)CC[C@H]2[C@@H]3CCC4=CC(=O)CCC4=C3[C@@H](c3ccc(N(C)C)cc3)C[C@@]21C,outcome,[2],inactive
same,AC50,[6],4.74 µM (active)
same,AC50,[7],17.7 µM (active)
same,AC50,[3],11.7 µM (active)
same,AC50,[5],14.5 µM (active)
Oc1cccc(O)c1,outcome,[2],inactive
same,AC50,[6],0.0137 µM (active)
same,outcome,[7],inactive
OC1CCC(C2CCCCC2)CC1 (centres undefined),outcome,[1],inactive
same,outcome,[3],inactive
same,AC50,[5],87.6 µM (active)
OCCC(F)(F)C(F)(F)C(F)(F)C(F)(F)C(F)(F)C(F)(F)C(F)(F)C(F)(F)F,outcome,[1],inactive
same,outcome,[2],inactive
same,outcome,[3],inactive
same,outcome,[5],inactive
Cc1cc(C)c(O)c(C)c1,outcome,[2],inactive
same,AC50,[6],5.53 µM (active)
same,outcome,[7],inactive
same,outcome,[3],inactive
